Our source for the displacement values is PubChem BioAssay AID1817 (Sanford-Burnham Center for Chemical Genomics, 2009).

Hit rate of the full screen: of about 290,000 compounds, about 50 (0.02%) were called active. What follows is part of a selection rich in actives, with near analogues and random picks from the rest. Measured potencies and affinities stand elsewhere. Values without a mark were called inactive.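 Rule for the calls: active = displacement of at least 50% at 20 µM, with a fluorescence ratio check between 0.3 and a set limit; inactive = the rest.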

E3 ubiquitin-protein ligase SIAH1 (Homo sapiens), sequence (Q8IUQ4 whole entry, looked up): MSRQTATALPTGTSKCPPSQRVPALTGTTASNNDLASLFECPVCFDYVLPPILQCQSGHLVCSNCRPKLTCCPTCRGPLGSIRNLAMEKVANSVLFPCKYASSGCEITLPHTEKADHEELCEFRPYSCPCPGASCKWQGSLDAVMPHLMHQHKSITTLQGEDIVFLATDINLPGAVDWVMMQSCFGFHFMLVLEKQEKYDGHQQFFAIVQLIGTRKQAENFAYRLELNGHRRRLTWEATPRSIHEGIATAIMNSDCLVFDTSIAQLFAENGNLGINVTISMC

The assay addresses E3 ubiquitin-protein ligase SIAH1 (Homo sapiens) (UniProt Q8IUQ4). As to the kind of experiment: Siah-1 peptide-binding antagonists, primary screen, biochemical, fluorescence polarization, rhodamine-plectin, uHTS (AID 1817).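 Note: plate controls were Siah plus tracer with DMSO for no effect and tracer alone without Siah for full effect.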 As to conditions: Siah-1 / rhodamine-plectin peptide fluorescence polarization; at 20 µM; active compounds read high.
For the compound `Cc1nc(N)sc1-c1csc(Nc2ncccn2)n1`, the displacement is 57.3% (active). The result for `Cc1ccc(-c2nnc(SCC(=O)NC(=O)Nc3ccc(C)cc3C)n2N)cc1` reads 5.1%; that for `CC(SCc1ccccc1)C(=O)Nc1ccccc1Br` (stereo not given), -6.3%. Under `COc1ccc(OC)c(-c2c3cc(O)c(=O)cc-3oc3cc(O)c(O)cc23)c1` stands 58.5%. Regarding `O=C(NN1C(=O)C2CC=C(Cl)CC2C1=O)c1ccncc1` (stereo not given), the displacement was 69.4% (active). The result for `COc1ccc(CCC(=O)Nc2ccc(S(=O)(=O)N3CCOCC3)cc2)cc1` reads 1.9%. Regarding `COCCn1c(C)c(C(=O)O)sc1=S`, the displacement was 2.3%. The result for `Oc1ccccc1/C=N/Nc1cccc2cccnc12` reads -2.4%; that for `Cc1oc2c(C)c3oc(=O)c(CC(=O)N[C@@H](CC(C)C)C(=O)N[C@@H](Cc4ccccc4)C(=O)O)c(C)c3cc2c1C`, 30.3%. As for `CCO/C=C1/C(=O)N(Cc2ccccc2)C(=O)c2ccccc21`, the displacement is 55.6% (active). The result for `CC(C)c1ccccc1NC(=S)N(C)C` reads -9.8%; that for `O=C(Nc1ccc(Br)cc1)c1ccc(N2C(=O)C3CCCCC3C2=O)cc1` (stereo not given), -1%. The result for `COc1ccc(C(=O)N2CCC(O)(c3ccc(Cl)cc3)CC2)cc1OC` reads -8.7%; that for `CCOc1ccccc1-c1c2cc(O)c(=O)cc-2oc2cc(O)c(O)cc12`, 61.3% (active); that for `Cc1sc2cc(-c3cccc([N+](=O)[O-])c3)c(-c3cccc([N+](=O)[O-])c3)c[n+]2c1C`, 5.1%. As for `Nc1c(C(=O)NCc2ccco2)c2nc3ccccc3nc2n1CCc1ccc(F)cc1`, the displacement is 2.1%.

For the compound `CCOC(=O)c1ccc(-n2c(O)c(/C=N/NC(=O)C3COc4ccccc4O3)c3ccccc3c2=O)cc1` (stereo not given), the displacement was -6%. The result for `O=C(N/N=C/c1cccnc1)c1ccc2c(c1)OCCO2` reads -2.3%; that for `Cn1cc(NC(=O)OCc2ccc(Cl)cc2)c(C(F)(F)F)n1`, 1.5%; that for `CC(=O)Nc1ccc(N=Cc2c(O)ccc3ccccc23)cc1`, -0.3%.

For the compound `CC12CCC(C(=O)N(NC(=O)c3ccc(O)cc3)C1=O)C2(C)C` (stereo not given), the displacement was -2.6%. The result for `O=C(O)Cn1c(=S)sc2ccccc21` reads -2.4%; that for `O=C(CNC(=O)c1ccccc1F)NC1CCN(Cc2ccccc2)CC1`, -3.7%. The result for `COc1cc(/C=C(\C#N)c2nc(-c3cc4ccccc4oc3=O)cs2)ccc1O` reads 2.9%; that for `O=C(COC(=O)c1ccc2c(c1Cl)C(=O)c1ccccc1C2=O)NC1CC1`, -3.3%; that for `COc1cccc(OCc2cc(C(=O)NC3CCOCC3)no2)c1`, 1.4%. The result for `COc1ccc(/C=c2\s/c(=C(/C#N)C(=O)NCc3ccco3)n(-c3ccccc3)c2=O)cc1` reads 21.4%.

Consider `O=C(Cn1cnc2c(cnn2-c2ccccc2)c1=O)N1CCN(c2ccc(F)cc2)CC1`, for which the displacement is 0.6%.

Regarding `Cc1cccc(C(=O)NNC(=O)c2ccc(S(=O)(=O)N3CCOCC3)cc2)c1`, the displacement is -3.9%. Under `COc1ccccc1CN1CC(C(=O)N(C)Cc2ccc(C)o2)CCC1=O` (stereo not given) stands -3.9%; under `COCCCNc1oc(-c2ccccc2Cl)nc1C#N`, -5.3%; under `CC(C)CC(c1nnnn1C(C)C)N1CCN(c2cccc(Cl)c2)CC1` (stereo not given), -5.9%. Under `Cc1c(C)n(C(=O)CSc2ncn[nH]2)c2ccccc12` stands -4.9%; under `CCOC(=O)c1nn(-c2cccc(OC)c2)c2nc(CC)c(C#N)c(=O)n12`, 12.2%. Under `Cc1ccc(O)c(N=Cc2cc(Cc3ccccc3)cc([N+](=O)[O-])c2O)c1` stands 22.9%; under `Cc1cccc(C(=O)NC(C(=O)Nc2nc(-c3ccccn3)cs2)C(C)C)c1` (stereo not given), -2.5%. In the case of `CSc1ccc(/C=C/C(=O)N2CCCN(C)CC2)cc1`, the displacement was 4%. The result for `CCOC(=O)c1cccc(NC(=O)CSc2nnc(C)n2Cc2ccccc2)c1` reads -0.6%; that for `CC(C)(C)c1ccc(C(CC(=O)O)NC(=O)Cc2ccc(Cl)cc2)cc1` (stereo not given), -2.3%; that for `O=c1cc2oc3cc(O)c(O)cc3c(-c3ccccc3[N+](=O)[O-])c-2cc1O`, 48.7%.
